{"source": "PubChem BioAssay (Tox21)", "note": "Records with an inconclusive call do not appear. A call without a number means that no potency is given here. A number with no mark means an inactive call. The source made the active and inactive calls. Unless noted, the call rests on the fitted dose curve."}
{"test_system": "not listed separately", "assay": "qHTS assay to identify small molecule agonists of the estrogen related receptor signaling pathway with the pleiotropic PPARgamma coactivator (PGC) from Tox21 10K library (AID 1224842; active means well fitted activation curve with a large enough effect in the repeat runs; further: nearly all actives have a fitted effect of over 15% in size)", "conditions": "PGC/ERR reporter cell line, luciferase ONE-Glo, 18 h; series mostly up to 92.4 µM", "summary_of_the_method": "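PGC/ERR reporter cell line, 2,000 cells per well, incubated 6 h at 37 C before 23 nL compound in DMSO was added. After 18 h at 37 C, One-Glo luminescence read following 30 min at room temperature.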"}
{"smiles": "O=C(O)c1cccnc1Nc1cccc(C(F)(F)F)c1", "Potency": "inactive"}
{"smiles": "O=C(Nc1ccccc1)c1cc([N+](=O)[O-])ccc1Cl", "Potency": "inactive"}
{"smiles": "CC(CC(C#N)(c1ccccc1)C(C)C)N(C)C", "note": "(stereo unspecified)", "Potency": "inactive"}
{"smiles": "CC[C@H](NC(C)C)[C@H](O)c1ccc(O)c2[nH]c(=O)ccc12", "Potency": "inactive"}
{"target": "Thyrotropin receptor (Homo sapiens) (UniProt P16473)", "sequence (P16473 whole entry, looked up)": "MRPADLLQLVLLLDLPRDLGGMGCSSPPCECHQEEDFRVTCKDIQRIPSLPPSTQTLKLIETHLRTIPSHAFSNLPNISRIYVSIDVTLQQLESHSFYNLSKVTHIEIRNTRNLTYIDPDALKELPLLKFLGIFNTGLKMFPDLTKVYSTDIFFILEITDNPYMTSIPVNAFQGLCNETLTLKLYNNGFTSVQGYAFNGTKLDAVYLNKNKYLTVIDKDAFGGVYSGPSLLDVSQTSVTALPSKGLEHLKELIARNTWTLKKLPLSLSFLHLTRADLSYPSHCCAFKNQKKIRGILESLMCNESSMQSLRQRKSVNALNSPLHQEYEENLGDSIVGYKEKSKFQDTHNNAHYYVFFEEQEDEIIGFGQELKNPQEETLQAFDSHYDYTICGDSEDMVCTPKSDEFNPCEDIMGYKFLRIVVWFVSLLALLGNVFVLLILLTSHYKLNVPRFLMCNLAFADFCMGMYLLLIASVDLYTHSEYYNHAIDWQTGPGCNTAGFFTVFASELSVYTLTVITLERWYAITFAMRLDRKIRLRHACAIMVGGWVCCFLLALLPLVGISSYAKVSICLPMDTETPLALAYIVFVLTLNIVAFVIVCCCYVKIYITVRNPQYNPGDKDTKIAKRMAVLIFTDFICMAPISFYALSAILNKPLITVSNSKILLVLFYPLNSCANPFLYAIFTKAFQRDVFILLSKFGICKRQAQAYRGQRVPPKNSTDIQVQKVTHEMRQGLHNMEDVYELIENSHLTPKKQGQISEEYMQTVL", "assay": "qHTS assay to identify small molecule agonists of the thyroid stimulating hormone receptor (TSHR) signaling pathway (AID 1224843); further: nearly all actives have a fitted effect of over 45% in size", "conditions": "TSHR-HEK293 cells, cAMP HTRF, agonist mode, 30 min; series mostly up to 92.4 µM", "summary_of_the_method": "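Steps: seed 800 TSHR-HEK293 cells per well; add test compound and hold 30 min at ambient temperature; dispense cAMP-d2 then anti-cAMP cryptate; incubate 1 h at ambient; measure fluorescence intensity.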"}
{"smiles": "CCCCCCCCCCCCN1CCOCC1", "Potency": "inactive"}
{"smiles": "CC(=O)c1ccc(Cl)c(Cl)c1Cl", "Potency": "inactive"}
{"smiles": "CC(C(=O)O)c1ccc(/C=C2\\CCCCC2=O)cc1", "note": "(stereo unspecified)", "Potency": "inactive"}
{"smiles": "COC=O", "activation": "0.0799% [at 8.39 µM]"}
{"smiles": "Cc1c(N=C=O)cccc1N=C=O", "Potency": "inactive"}
{"smiles": "O=[N+]([O-])c1ccc(Cl)cc1Cl", "Potency": "inactive"}
{"smiles": "CCCCCCCCNC", "Potency": "inactive"}
{"smiles": "Cc1cc(C)c(C)c(O)c1", "Potency": "inactive"}
{"smiles": "CCC(=O)O[C@]1(C(=O)COC)[C@@H](C)C[C@H]2[C@@H]3CCC4=CC(=O)C=C[C@]4(C)C3(F)[C@@H](O)C[C@@]21C", "note": "(stereo partly specified)", "Potency": "inactive"}
{"smiles": "CCN(CC)CC(=O)OCC(=O)[C@@]1(O)CC[C@H]2[C@@H]3CCC4=CC(=O)CC[C@]4(C)[C@H]3[C@@H](O)C[C@@]21C", "Potency": "inactive"}
{"smiles": "CC1=C(C)C(=O)C(CCCCC#CCCCC#CCO)=C(C)C1=O", "Potency": "inactive"}
{"smiles": "C=CC(=O)OCCCCCCCCCC", "Potency": "inactive"}
{"smiles": "O=C(Cl)c1ccc(F)c(Cl)c1", "Potency": "inactive"}
{"smiles": "O=C(NC1CCN(CCc2c[nH]c3ccccc23)CC1)c1ccccc1", "Potency": "inactive"}
{"smiles": "CCOc1ccccc1O", "Potency": "inactive"}
{"smiles": "CCN(CCCCOC(=O)c1ccc(OC)c(OC)c1)C(C)Cc1ccc(OC)cc1", "note": "(stereo unspecified)", "Potency": "inactive"}
{"smiles": "CC1(C)CC(O)CC(C)(C)N1[O]", "Potency": "inactive"}
{"smiles": "CC(=O)S[C@H](C(=O)N[C@H]1Cc2ccccc2[C@H]2CCC[C@@H](C(=O)O)N2C1=O)C(C)C", "Potency": "inactive"}
{"smiles": "CCOC(OCC)OCC", "Potency": "inactive"}
{"smiles": "Cc1c(Cl)cccc1Nc1ccccc1C(=O)O", "Potency": "inactive"}
{"smiles": "COC(=O)c1cc(Cl)ccc1[N+](=O)[O-]", "Potency": "inactive"}
{"smiles": "O=C(Nc1ccc2c(c1)Cc1ccccc1-2)C(F)(F)F", "Potency": "inactive"}
{"smiles": "O=C1OC(=O)C2CC=CCC12", "note": "(stereo unspecified)", "Potency": "inactive"}
{"smiles": "O=C1C=CCCC1", "Potency": "inactive"}
{"smiles": "O=C(O)CNc1ccccc1", "Potency": "inactive"}
{"smiles": "O=Cc1ccc([N+](=O)[O-])cc1", "Potency": "inactive"}
{"smiles": "O=C(O)c1cccc(C(=O)O)c1C(=O)O", "Potency": "inactive"}
{"smiles": "O=C(Nc1ccccc1)c1cc([N+](=O)[O-])ccc1Cl", "Potency": "inactive"}
{"smiles": "C/C=C1\\[C@H]2C=C(C)C[C@]1(N)c1ccc(=O)[nH]c1C2", "Potency": "inactive"}
{"smiles": "FC(F)(Cl)C(F)(Cl)Cl", "Potency": "inactive"}
{"smiles": "CC(CC(C#N)(c1ccccc1)C(C)C)N(C)C", "note": "(stereo unspecified)", "Potency": "inactive"}
{"smiles": "CO[C@@H]1COCC[C@@H]1N[C@@H]1CC[C@@](C(=O)N2CCc3ncc(C(F)(F)F)cc3C2)(C(C)C)C1", "Potency": "inactive"}
